# Results published in PubChem BioAssay (Tox21).
# Results filed as inconclusive are left out. Entries that show only a call come without a potency. Activity calls are given as the source filed them. The call rests on the fitted dose curve; in most records, active means well fitted cell-killing curve with a large enough effect in the repeat runs; inconclusive means weak or mixed curves, or effect the other way; inactive means flat fitted curve, though single readings scatter.
# Experiment: qHTS assay to identify small molecule antagonists of the androgen receptor (AR) signaling pathway using the MDA cell line in the presence of 0.5 nM R1881 - cell viability counter screen (AID 1259242); further: nearly all actives have a fitted effect of over 45% in size
# Details: MDA-kb2 viability, CellTiter-Fluor protease fluorescence, 16 h; series mostly up to 92.4 µM
# Source text: U.S. Tox21 Program National Center for Advancing Translational Sciences [NCATS] NIH Chemical Genomics Center [NCGC] U.S. Environmental Protection Agency [EPA] National Institutes of Environmental Health Sciences [NIEHS] National Toxicology Program [NTP] U.S. Food and Drug Administration [FDA] Tox21 Assay Overview: Androgen receptor (AR) is an important member of the nuclear receptor family. Its signaling plays a critical role in AR-dependent prostate cancer and other androgen related diseases. Considerable attention has been given in the past decades to develop methods to study and screen for the environmental chemicals that have the potential to interfere with metabolic homeostasis, reproduction, developmental and behavioral functions. Therefore AR binding assay for screening androgen antagonists can be used to identify potential endocrine disruptors. MDA-kb2 cells (from ATCC, deposited by Wilson et al.) were used to screen for AR inhibitors against Tox21 compound libraries. These cells are human breast carcinoma cells that were stably transfected with a luciferase reporter gene under control of the MMTV promoter that contains response elements for both androgen receptor (AR) and glucocorticoid receptor (GR). The current screening for identification of AR inhibitors against Tox21 libraries used lower concentration of (0.5 nM) R1881 as a stimulator. The cytotoxicity of the Tox21 compound libraries against MDA-kb2 cell line was tested by measuring live-cell protease activity using CellTiter-Fluor assay in the same wells.
# Tox21 Assay Protocol Summary: MDA-kb2 cells (cells cultured without CO2) were dispensed at 3,000 cells/well in 4 uL of culture medium into white wall/solid-bottom 1536-well plates (Corning Life Sciences, Corning, NY) using a Multidrop Combi (ThermoFisher Scientific, Waltham, MA) dispenser. After the assay plates were incubated at a 37C and 0% CO2 for 5 hr, 23 nL of compounds dissolved in DMSO, positive controls or DMSO only was transferred to the assay plate by a Pintool station (Kalypsys, San Diego, CA). The transfer of compounds was followed by the addition of 1 uL of 0.5 nM (final concentration) agonist (R1881)/culture medium using a Flying Reagent Dispenser (FRD, Aurora Discovery, San Diego, CA). The plates were incubated at 37C and 0% CO2 for 16 hr. For cytotoxicity assay, 1 uL of CellTiter-Fluor reagent (Promega Corporation, Madison, WI) was added to each well using the FRD and after 30 min incubation at 37C and 0% CO2, The fluorescence intensity was measured using ViewLux plate reader (PerkinElmer, Shelton, CT).
row,Structure (SMILES),Potency
1,COC1=CC(=O)C[C@@H](C)[C@]12Oc1c(Cl)c(OC)cc(OC)c1C2=O,inactive
2,CCCCOCCOCCOC(C)=O,inactive
3,CCN(CC)CCOC(=O)c1ccc(N)cc1,inactive
4,COc1ccccc1O,inactive
5,c1ccc2[nH]c(-c3cscn3)nc2c1,inactive
6,COc1cc2c(c(OC)c1OC)-c1ccc(OC)c(=O)cc1[C@@H](NC(C)=O)CC2,inactive
7,CC(=O)OC/C=C(C)/C=C/C=C(C)/C=C/C1=C(C)CCCC1(C)C,inactive
8,CCCCNC(=O)NS(=O)(=O)c1ccc(N)cc1,inactive
9,COc1ccc(O)cc1,inactive
10,O=C(O)CN(CC(=O)O)CC(=O)O,inactive
11,Oc1cccc(O)c1,inactive
12,OC[C@@H](O)[C@@H](O)[C@H](O)[C@H](O)CO,inactive
13,CCCCCCCCOc1ccc(C(=O)c2ccccc2)c(O)c1,inactive
14,O=C(O)Cc1cccc2ccccc12,inactive
15,CN(C)C=O,inactive
16,CCN1CCCC1=O,inactive
17,Cc1cnc(NC(=O)C2=C(O)c3ccccc3S(=O)(=O)N2C)s1,inactive
18,C[C@]12CC[C@@H]3c4ccc(O)cc4C[C@@H](CCCCCCCCCS(=O)CCCC(F)(F)C(F)(F)F)[C@H]3[C@@H]1CC[C@@H]2O (stereo not given in full),inactive
19,CCCCOCCOCCSC#N,inactive
20,CCCCCCCC(=O)OCC(O)CO (stereo not given),inactive

row,Structure (SMILES),Potency
1,CC(O)COc1ccccc1 (stereo not given),inactive
2,O=c1c(-c2ccc(O)cc2)coc2cc(O)cc(O)c12,inactive
3,COCCOCCOC,inactive
4,CC1=C(/C=C/C(C)=C/C=C/C(C)=C/C(=O)O)C(C)(C)CCC1,inactive
5,CC1=NN(c2ccccc2)C(=O)C1,inactive
6,NC(=O)NO,inactive
7,O=C(OCc1ccccc1)c1ccccc1,inactive
8,Cc1ccc(O)c(-n2nc3ccccc3n2)c1,inactive
9,CC(=O)Oc1ccccc1C(=O)O,inactive
10,N[C@@H](Cc1c[nH]c2ccc(O)cc12)C(=O)O,inactive
11,CN(C)Cc1cc(CN(C)C)c(O)c(CN(C)C)c1,inactive
12,C#C[C@]1(O)CC[C@H]2[C@@H]3CCC4=CC(=O)CC[C@@H]4[C@H]3CC[C@@]21CC,inactive
13,COC(=O)c1ccc(C=O)cc1,inactive
14,COc1ccccc1NC(=O)CC(C)=O,inactive
15,Cc1c(N(C)C)c(=O)n(-c2ccccc2)n1C,inactive
16,CC(C)(C)CC(C)(C)c1ccc(O)c(-n2nc3ccccc3n2)c1,inactive
17,CCCCC/C(C=O)=C\c1ccccc1,inactive
18,COCC(C)N (stereo not given),inactive
19,CCCCCCCCCCCCCC(=O)OC(C)C,inactive
20,O=C(O)CCCCC1CCSS1 (stereo not given),inactive
